Results from PubChem BioAssay AID1490 (National Center for Advancing Translational Sciences (NCATS), 2009).
The whole screen tested about 310,000 compounds, of which about 11,000 (3.5%) were called active. About 4% were inconclusive and are not listed. The call rests on the fitted dose curve; in most records, active means well fitted inhibition curve with a large enough effect; inconclusive means small, poorly fitted or top-dose-only effect, or another doubt; inactive means no such curve, though single readings can be large or run the other way. The full list was thinned out, with actives kept by preference.

Target: 4'-phosphopantetheinyl transferase ffp (Bacillus subtilis) (UniProt Q9F4F7)
Assay: qHTS Assay for Inhibitors of Bacillus subtilis Sfp phosphopantetheinyl transferase (PPTase);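 further: the enzyme is Sfp with the accession as filed and its product quenches rhodamine fluorescence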;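 on Largest response in the series, negative = inhibition: 0% = enzyme reaction without inhibitor and -100% = no enzyme wells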
Conditions: Biochemical Sfp PPTase activity
Outline: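 After 15 min at room temperature with compound, 15 nM Sfp received 5 uM rhodamine-CoA plus 12.5 uM BHQ-2-ybbR (50 mM Hepes pH 7.6, 10 mM MgCl2). Rate came from the fluorescence difference over 30 min, ex 525/em 598 nm.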
Potency means the concentration at half of the fitted maximal effect.

Largest response in the series, negative = inhibition, inactive:
Cc1cc(C)c2oc(C(=O)Nc3ccc(S(=O)(=O)Nc4nccc(C)n4)cc3)cc(=O)c2c1 13.2%
CCCC(=O)n1nc(-c2ccccc2)nc1N -3.09%
COCCNC(=O)C1CCN(C(=O)C2CC(=O)N(c3ccc(C)cc3)C2)CC1 (stereo unspecified) 10.9%
O=C(CSc1ncn[nH]1)Nc1ccnc2ccccc12 12.4%
Cc1ccc(C(CNC(=O)Nc2ccccc2)N2CCN(C)CC2)cc1 (stereo unspecified) 6.82%
O=C(c1ccc(Cl)c(S(=O)(=O)N2CCCCC2)c1)N1CCCCCC1 16.4%
O=C(c1cccc(F)c1)N1CCN(c2ccc([N+](=O)[O-])c3cccnc23)CC1 1.54%
Cc1cc(Cl)ccc1OCCCC(=O)Nc1cccc(-n2cnnn2)c1 1.31%
O=C(c1ccc(S(=O)(=O)N2CCCC2)cc1)N1CCN(c2ccccc2F)CC1 11.7%
CCOCCCNC(=O)C1(O)c2cc(Br)ccc2NC(=O)N1c1ccc(C)c(C)c1 (stereo unspecified) -2.61%
CCOCCCNc1nc(-c2ccccc2)nc2ccccc12 14.7%
COc1cccc(CC(=O)N2CCc3nc(COc4ccccc4)c4c(c3C2)CO[C@@H](C)C4)c1 -1.37%
Cc1c(C=O)c2ccccc2n1CCOc1ccccc1 -1.13%
Cc1cc(Cl)nc(NC(=O)Nc2cccc(Cl)c2)n1 -3.29%
O=C(O)c1cccc2c1C(=O)N(C1CCCC1)C2 17.2%
CCOC(=O)C1CCN(S(=O)(=O)c2c(C)noc2C)CC1 0.623%
O=C(CSc1ccc(-c2ccc(Br)cc2)nn1)NCC1CCCO1 (stereo unspecified) 6.34%
Cn1c(SCC(=O)N2CCCC2)nnc1-c1cccs1 5.11%
CC1CCN(S(=O)(=O)c2ccc3c(ccn3CC(=O)O)c2)CC1 13.3%
O=C(NN1C(=O)C2C3C=CC(C4CC34)C2C1=O)c1ccc(Cl)cc1 (stereo unspecified) 27.6%
CC(=O)Nc1ccc(N2C(=O)CC(Sc3nccc(C)n3)C2=O)cc1 (stereo unspecified) 11.7%
CSc1ccccc1OCc1cc(C(=O)N(C)CCc2c(C)n[nH]c2C)no1 0.222%
CC(=O)c1ccc(NC(=O)Nc2ccc([N+](=O)[O-])cc2C)cc1 10.3%
C/C=C/C(=O)Nc1nnc(C(C)C)s1 -3.92%
C=CCN1CCN(C(=O)CCCc2ccccc2)CC1 13.4%
CC(C)(C)c1ccc(CN2C(=O)c3ccccc3S2(=O)=O)cc1 -8.95%
O=C(N/N=C/c1cc2c(cc1Br)OCO2)C1COc2ccccc2O1 (stereo unspecified) 0.904%
COc1ccc2c(C(=O)c3ccc(C)cc3)n(CCC(N)=O)[n+]([O-])c2c1 -4.94%
CCOC(=O)c1c(C)[nH]c2c1-c1ccccc1C(=O)C2=O 4.96%
Cc1ccccc1NC(=O)c1cc(S(=O)(=O)Nc2cccc(C(=O)O)c2)ccc1Cl 17.9%
CCOC(=O)CNc1nc(Cl)nc(Nc2ccc(OC)cc2OC)n1 11.3%
CN(CCO)c1ccc(/C=N/Nc2nncc3ccccc23)cc1 6.72%
O=C(O)c1ccc(NC(=O)c2ccc(COc3ccc(Cl)cc3)o2)cc1 9.95%
C=CCCN(C(Cc1ccccc1)C(=O)OC)S(=O)(=O)c1cc(Br)ccc1Br (stereo unspecified) 7.63%
COC(=O)C1=C(C(=O)OC)[C@@H]2N(C)c3ccccc3[C@@]23C[C@@H](C(=O)OC)N(S(=O)(=O)c2ccc(Br)cc2)C3=N1 14%
Cc1ccccc1-c1nnc(SCC(=O)NCc2ccc3c(c2)OCO3)n1C 4.47%
O=C(c1n[nH]c2c1CCC2)N1CCCC(Nc2cccc(F)c2)C1 (stereo unspecified) 4.84%
C=CCn1c(SCc2c(C)noc2C)nc2sc3c(c2c1=O)CCC(C)C3 (stereo unspecified) -23.8%
Cc1nnc(SCC(N)=O)n1CC1CCCO1 (stereo unspecified) 13.7%
Cc1cc(Cl)ccc1NC(=S)NCCCN1CCCC1=O 5.94%
COc1cccc(CNS(=O)(=O)c2ccc3c(c2)CC(C)N3C(=O)C2CCC2)c1 (stereo unspecified) 20.3%
COC(=O)Cn1c(O)c(N=NC(=O)OC)c2ccccc21 4.81%
COc1ccccc1CNC(=O)C1CCN(S(=O)(=O)c2ccc3c(c2)CC(C)N3C(=O)C2CC2)CC1 (stereo unspecified) -7.76%
CCC(c1nnnn1Cc1ccco1)N(CCc1ccccc1)Cc1cc2ccc(OC)cc2[nH]c1=O (stereo unspecified) -15.9%
CCOc1ccc(C(C(=O)NC2CCCC2)N(C(=O)c2snc(C(N)=O)c2N)C2CCCC2)cc1 (stereo unspecified) 16.6%
COc1cccc([C@@H]2Oc3ccc(Br)cc3C(=O)[C@H]2OC(=O)NCCc2ccc(OC)c(OC)c2)c1 -29.3%
Cc1ccnc(NS(=O)(=O)c2ccc(NC(=O)c3ccc(S(=O)(=O)N4CCOCC4)cc3)cc2)n1 28.5%
COc1ccccc1N1CCN(C(=O)c2ccc(NC3=NC4CS(=O)(=O)CC4S3)cc2)CC1 (stereo unspecified) 11.2%
C/C=C(/C)C(=O)Nc1cccc(C2=NOC3(C2)C[C@@H](C(N)=O)N(C(=O)C2(C)CC2)C3)c1 (stereo partly specified) -3.68%
CCCc1c(C(=O)N/N=C(\C)CCc2ccc(OC)cc2)nnn1-c1nonc1N 10.3%
CC(=O)Nc1ccc(/C=N/NC(=O)c2cccs2)cc1 9.99%
O=C(Nc1cccnc1Cl)c1cc(-c2cccc(Cl)c2)on1 -6.07%
COc1cccc2cc(-c3cc(=O)oc4cc(C)c(O)cc34)oc12 -19.1%
O=C(Nc1cccnc1)c1cc(Cl)ccc1Cl 16.1%
CCOC(=O)C1(Cc2ccccc2C)CCCN(C(=O)CN2C(=O)CSC2=O)C1 (stereo unspecified) 3.9%
O=C(CCNC(=O)C1CCN(S(=O)(=O)c2ccccc2)CC1)NC1CC1 5.65%
CCN(CC(=O)NCc1cccs1)C(=O)c1cccc(S(=O)(=O)Nc2ccccc2OC)c1 9.95%
Cc1ccc(S(=O)(=O)NCC2CCC(C(=O)N3CCOCC3)CC2)cc1 (stereo unspecified) 10%
CCOC(=O)N1CCN(C(=O)C2CCN(c3ncnc4c3sc3cccc(F)c34)CC2)CC1 -3.49%
COc1ccc(CCNC(=O)c2ccccc2-c2ccccc2C(=O)O)cc1OC 5.81%
CC1=NOC(=O)/C1=C\c1ccccc1 -4.08%
CCc1cc(=O)oc2c(C)c(OCC(=O)NCCN3CCOCC3)ccc12 9.5%
COc1ccccc1CC(=O)Nc1ccc(S(=O)(=O)N2CCCC2)cc1 4.84%
CCN(CC)c1ccc2cc(C(N)=O)/c(=N\NC(=O)c3ccncc3)oc2c1 -4.99%
CC1C(=O)Nc2ccccc2N1C(=O)c1c(F)cccc1F (stereo unspecified) 14.4%
CCC(C)C(NC(=O)C1CCC(=O)N1C(=O)OCc1ccccc1)C(=O)NC(C(=O)N1CCCC1C(N)=O)C(C)CC (stereo unspecified) 18.8%
O=C(NC1CCCCC1)C1CCC(CNS(=O)(=O)c2ccccc2)CC1 (stereo unspecified) -16.9%
C=CC1=C2C=C(C3CC3)N(C(CO)CO)C=C2C(=O)C(C)(OC(=O)c2ccco2)C1=O (stereo unspecified) 11.3%
C=C(Cl)COC(=O)C1C2C=CC(C2)C1C(=O)O (stereo unspecified) -7.02%
N[C@@H](Cc1ccccc1)C(=O)N1CCC(C(=O)NCC(=O)Nc2ccc(F)cc2)CC1 -3.37%
Cc1ccc(C)c(C(C)NC(=O)C2CCCO2)c1 (stereo unspecified) 24.3%
Cc1cccc(NC(=O)N2CCCCCC2)c1C 3.74%
CNC(=O)[C@]1(C(F)(F)F)C[C@H](CCc2ccccc2)CCCO1 -10.7%
O=[N+]([O-])c1cccc(S(=O)(=O)NCc2ccccn2)c1 1.73%
O=C(CN1C(=O)c2ccccc2C1=O)NCc1ccc(C(=O)O)cc1 9.6%

Potency, active:
COC(=O)CC1=NN(c2nc(C)cc(C)n2)C(=O)C1 50.1 µM
Cc1cc(C)c2nc(N(CCN(C)C)C(=O)/C=C/c3cccs3)sc2c1 89.1 µM
C=CS(=O)c1sc(Cl)c(N2CCOCC2)c1[N+](=O)[O-] (stereo unspecified) 10 µM
Cc1cc(=O)[nH]c(S)c1C#N 2.24 µM
O=C1C(c2ccccn2)=[N+]([O-])c2ccccc21 56.2 µM
CCCOc1ccc(Cn2c(O)cc(=O)[nH]c2=O)cc1 44.7 µM
Cc1nc(N2CCOCC2)sc1C(=O)NN 56.2 µM
CCn1c2ccccc2c2cc(NC(=O)Nc3ccc([N+](=O)[O-])cc3C)ccc21 56.2 µM
O=C(c1c(Cl)cccc1Cl)N1CCN(c2cccc3[nH]ccc23)CC1 89.1 µM
Cc1ccc(SC(CC(=O)c2ccc(C(C)(C)C)cc2)C(=O)O)cc1 (stereo unspecified) 28.2 µM
Oc1c(C=Nc2cccc3nsnc23)ccc2ccccc12 44.7 µM
Cc1ccc(-c2nn(-c3ccccc3)cc2CN(Cc2ccccc2)C(=O)CCC(=O)O)o1 8.91 µM
COc1ccc(CS(=O)/C(Cl)=C(/Cl)C(=O)Nc2ccc(OC)nc2)cc1 (stereo unspecified) 14.1 µM
COc1ccccc1CN1CCN(Cc2cc(OC)c(OC)cc2OC)CC1 79.4 µM
O=c1c(O)c(Br)ccc2c(Br)c(O)c(O)c(O)c12 44.7 µM
COc1ccccc1-n1c(=S)[nH]c2c(sc(=S)n2-c2ccc(C)cc2C)c1=O 50.1 µM
